Targets with a hit are over-represented here; the source holds about 8,800 in all. About 0.5% of all pairs of compound and target were hits. Unmarked numbers belong to inactive results.
How the values were obtained:
Test in all cases: log2 fold change, soluble protein after heating vs DMSO (PISA); higher = thermal stabilisation; K562 lysate, 10 uM; active = over 0.2 and 3.5 SD of the protein, either way, in both replicates (recomputed)
ibrutinib = compound: C=CC(=O)N1CCC[C@@H](n2nc(-c3ccc(Oc4ccccc4)cc3)c3c(N)ncnc32)C1 [ibrutinib]
In short: (§1)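 Pellets of K562 cells were dounce-homogenised in PBS pH 7.4 with 1 mM MgCl2, and the crude extract was held at 1 mg/mL protein for a 30 min treatment with 10 μM compound. Aliquots were heated for 3 min over 48°C-58°C and pooled before NP-40 was added to 0.5% at 4°C. The supernatant from 21,000xg for 90 min was quantified by TMTpro 16plex LC-MS/MS with channel sums equalised. Values are reported from duplicates as log-two fold change in thermal stability relative to solvent controls.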

[1] = compound: CC(=O)c1cnc2ccc(-c3cc(Cl)c(O)c(Cl)c3)nc2c1N[C@H]1CC[C@H](CN(C)C)CC1
In short: as §1

ralimetinib = compound: CC(C)(C)Cn1c(N)nc2ccc(-c3[nH]c(C(C)(C)C)nc3-c3ccc(F)cc3)nc21 [ralimetinib]
In short: as §1

[2] = compound: CC(C)(O)CC(=O)NCCn1ccc2ncnc(Nc3ccc(Oc4cccc(C(F)(F)F)c4)c(Cl)c3)c21
In short: as §1

[3] = compound: CC(C)C1=C2N=C(C=C(N2N=C1)NCC3=CC=CC=C3)NCCCCCCN
In short: as §1

[4] = compound: CC1=C(C(CC(=O)N1)C2=CC=C(C=C2)C(F)(F)F)C(=O)NC3=C(C=C4C(=C3)C=NN4)F
In short: as §1

[5] = compound: CC1=C(C2=C(C=C1)C(=O)C3=CC=CC=C3N2CCCN)C
In short: as §1

[6] = compound: CC1=C(C=C(C=C1)NC(=O)C2=CC(=CC=C2)C(C)(C)C#N)NC3=CC4=C(C=C3)N=CN(C4=O)C
In short: as §1

[7] = compound: CC1=C(C=C(C=C1)NC(=O)C2=CC(=CC=C2)N(C)C)NC(=O)C3=CC=C(C=C3)O
In short: as §1

[8] = compound: CC1=CC=C(C=C1)SC2=C3C=C(SC3=CN=C2)C(=O)N
In short: as §1

vemurafenib = compound: CCCS(=O)(=O)Nc1ccc(F)c(C(=O)c2c[nH]c3ncc(-c4ccc(Cl)cc4)cc23)c1F [vemurafenib]
In short: as §1

[9] = compound: CCCS(=O)(=O)Nc1ccc(F)c(C(=O)c2c[nH]c3ncc(Cl)cc23)c1F
In short: as §1

barasertib = compound: CCN(CCCOc1ccc2c(Nc3cc(CC(=O)Nc4cccc(F)c4)[nH]n3)ncnc2c1)CCOP(=O)(O)O [barasertib]
In short: as §1

[10] = compound: CC[C@@H]1C(=O)N(C)c2cnc(Nc3ccc(C(=O)NC4CCN(C)CC4)cc3OC)nc2N1C1CCCC1
In short: as §1

volasertib = compound: CC[C@@H]1C(=O)N(C)c2cnc(Nc3ccc(C(=O)N[C@H]4CC[C@H](N5CCN(CC6CC6)CC5)CC4)cc3OC)nc2N1C(C)C [volasertib]
In short: as §1

[11] = compound: CCn1c(C(=O)N(C2CC2)C2CC2)cc2c3c(ncn3C)c(Nc3cc(C)n(C)n3)nc21
In short: as §1

[12] = compound: CCn1cc(-c2ccnc3[nH]c(-c4cccc(CN(C)C)c4)cc23)c(-c2ccc(NC(=O)N(C)C)cc2)n1
In short: as §1

[13] = compound: CN1CCC(CNc2ccc3ncc(-c4cccc(OC(F)(F)F)c4)n3n2)CC1
In short: as §1

saracatinib = compound: CN1CCN(CCOc2cc(OC3CCOCC3)c3c(Nc4c(Cl)ccc5c4OCO5)ncnc3c2)CC1 [saracatinib]
In short: as §1

sotrastaurin = compound: CN1CCN(c2nc(C3=C(c4c[nH]c5ccccc45)C(=O)NC3=O)c3ccccc3n2)CC1 [sotrastaurin]
In short: as §1

Sequence of UniProt Q14203 (Q14203 whole entry, looked up): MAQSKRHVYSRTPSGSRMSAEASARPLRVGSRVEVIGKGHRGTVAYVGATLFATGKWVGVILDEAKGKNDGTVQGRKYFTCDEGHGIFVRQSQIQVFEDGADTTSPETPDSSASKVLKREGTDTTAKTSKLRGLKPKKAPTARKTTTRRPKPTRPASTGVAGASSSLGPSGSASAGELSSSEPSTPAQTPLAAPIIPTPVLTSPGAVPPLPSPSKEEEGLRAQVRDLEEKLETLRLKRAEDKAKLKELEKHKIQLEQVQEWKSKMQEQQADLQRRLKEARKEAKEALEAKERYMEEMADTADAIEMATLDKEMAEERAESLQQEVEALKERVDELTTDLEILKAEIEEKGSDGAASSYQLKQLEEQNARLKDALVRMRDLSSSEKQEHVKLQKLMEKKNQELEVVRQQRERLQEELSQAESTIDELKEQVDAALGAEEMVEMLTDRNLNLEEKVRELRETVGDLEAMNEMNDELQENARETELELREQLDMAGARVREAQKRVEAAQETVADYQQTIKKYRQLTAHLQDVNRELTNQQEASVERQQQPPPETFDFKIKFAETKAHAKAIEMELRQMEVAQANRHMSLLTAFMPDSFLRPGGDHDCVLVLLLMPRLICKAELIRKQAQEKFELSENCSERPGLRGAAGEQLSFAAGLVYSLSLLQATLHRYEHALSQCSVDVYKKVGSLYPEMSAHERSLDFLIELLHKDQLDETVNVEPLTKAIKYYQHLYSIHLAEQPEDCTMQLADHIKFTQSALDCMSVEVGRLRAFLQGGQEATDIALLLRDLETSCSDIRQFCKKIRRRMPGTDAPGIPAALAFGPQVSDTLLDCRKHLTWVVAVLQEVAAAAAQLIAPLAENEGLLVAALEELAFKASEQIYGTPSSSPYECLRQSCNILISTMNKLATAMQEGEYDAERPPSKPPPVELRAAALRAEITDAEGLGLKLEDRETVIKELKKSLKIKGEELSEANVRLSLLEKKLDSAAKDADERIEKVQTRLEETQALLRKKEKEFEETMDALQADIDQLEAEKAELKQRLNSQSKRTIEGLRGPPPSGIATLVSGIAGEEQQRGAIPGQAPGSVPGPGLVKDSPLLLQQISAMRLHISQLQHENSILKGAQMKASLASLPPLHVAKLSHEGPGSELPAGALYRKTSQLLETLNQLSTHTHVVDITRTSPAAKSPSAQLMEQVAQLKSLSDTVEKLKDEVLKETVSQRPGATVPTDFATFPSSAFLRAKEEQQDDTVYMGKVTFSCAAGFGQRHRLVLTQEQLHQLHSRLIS
Sequence of UniProt Q9Y315 (Q9Y315 whole entry, looked up): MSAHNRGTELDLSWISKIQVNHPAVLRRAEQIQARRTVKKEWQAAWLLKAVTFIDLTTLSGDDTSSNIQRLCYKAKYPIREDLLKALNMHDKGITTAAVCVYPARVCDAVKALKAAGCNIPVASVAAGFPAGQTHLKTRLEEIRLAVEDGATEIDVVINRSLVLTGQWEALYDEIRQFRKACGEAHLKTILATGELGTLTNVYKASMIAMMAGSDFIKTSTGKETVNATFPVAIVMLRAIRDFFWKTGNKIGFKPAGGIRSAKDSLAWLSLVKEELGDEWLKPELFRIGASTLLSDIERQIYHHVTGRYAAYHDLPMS
Sequence of UniProt P19784 (P19784 whole entry, looked up): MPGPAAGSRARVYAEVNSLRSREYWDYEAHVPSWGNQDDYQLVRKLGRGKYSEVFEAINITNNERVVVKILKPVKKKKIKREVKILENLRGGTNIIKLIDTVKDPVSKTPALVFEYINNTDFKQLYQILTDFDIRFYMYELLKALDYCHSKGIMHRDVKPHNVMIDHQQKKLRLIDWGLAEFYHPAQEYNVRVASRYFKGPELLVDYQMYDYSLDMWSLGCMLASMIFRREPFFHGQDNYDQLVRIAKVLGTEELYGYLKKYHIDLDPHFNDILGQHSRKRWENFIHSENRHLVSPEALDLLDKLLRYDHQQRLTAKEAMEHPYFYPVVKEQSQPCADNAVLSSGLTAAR
Sequence of UniProt P48729 (P48729 whole entry, looked up): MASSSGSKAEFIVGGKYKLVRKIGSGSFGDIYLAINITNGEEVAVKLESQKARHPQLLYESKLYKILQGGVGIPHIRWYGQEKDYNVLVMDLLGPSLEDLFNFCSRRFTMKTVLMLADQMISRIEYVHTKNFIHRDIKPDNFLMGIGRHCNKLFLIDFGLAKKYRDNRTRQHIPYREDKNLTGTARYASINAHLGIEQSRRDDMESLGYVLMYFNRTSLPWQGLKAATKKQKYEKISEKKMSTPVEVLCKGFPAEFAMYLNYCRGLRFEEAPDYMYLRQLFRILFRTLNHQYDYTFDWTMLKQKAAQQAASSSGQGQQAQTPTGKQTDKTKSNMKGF
Sequence of UniProt P50570 (P50570 whole entry, looked up): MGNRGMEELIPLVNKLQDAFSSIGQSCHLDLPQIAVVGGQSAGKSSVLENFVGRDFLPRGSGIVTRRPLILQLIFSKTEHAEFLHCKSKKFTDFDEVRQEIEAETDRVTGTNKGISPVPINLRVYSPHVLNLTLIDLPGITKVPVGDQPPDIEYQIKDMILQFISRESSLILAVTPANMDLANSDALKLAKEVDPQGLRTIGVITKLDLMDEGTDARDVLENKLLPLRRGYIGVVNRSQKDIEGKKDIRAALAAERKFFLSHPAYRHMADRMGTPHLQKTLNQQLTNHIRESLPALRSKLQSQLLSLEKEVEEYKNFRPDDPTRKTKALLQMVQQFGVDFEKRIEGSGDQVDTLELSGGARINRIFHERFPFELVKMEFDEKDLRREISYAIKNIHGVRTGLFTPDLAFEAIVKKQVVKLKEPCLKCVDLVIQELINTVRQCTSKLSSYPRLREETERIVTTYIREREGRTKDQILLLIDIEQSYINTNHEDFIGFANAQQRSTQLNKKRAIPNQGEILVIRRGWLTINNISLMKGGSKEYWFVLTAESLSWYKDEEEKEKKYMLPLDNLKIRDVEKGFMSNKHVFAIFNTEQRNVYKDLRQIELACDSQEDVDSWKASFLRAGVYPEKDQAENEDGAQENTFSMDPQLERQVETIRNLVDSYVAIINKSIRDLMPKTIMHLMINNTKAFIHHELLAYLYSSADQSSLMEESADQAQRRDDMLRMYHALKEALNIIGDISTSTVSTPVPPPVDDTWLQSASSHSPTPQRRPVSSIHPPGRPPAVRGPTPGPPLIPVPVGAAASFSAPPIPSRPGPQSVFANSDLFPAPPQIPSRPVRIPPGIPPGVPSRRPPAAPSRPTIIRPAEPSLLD
Sequence of UniProt Q7Z401 (Q7Z401 whole entry, looked up): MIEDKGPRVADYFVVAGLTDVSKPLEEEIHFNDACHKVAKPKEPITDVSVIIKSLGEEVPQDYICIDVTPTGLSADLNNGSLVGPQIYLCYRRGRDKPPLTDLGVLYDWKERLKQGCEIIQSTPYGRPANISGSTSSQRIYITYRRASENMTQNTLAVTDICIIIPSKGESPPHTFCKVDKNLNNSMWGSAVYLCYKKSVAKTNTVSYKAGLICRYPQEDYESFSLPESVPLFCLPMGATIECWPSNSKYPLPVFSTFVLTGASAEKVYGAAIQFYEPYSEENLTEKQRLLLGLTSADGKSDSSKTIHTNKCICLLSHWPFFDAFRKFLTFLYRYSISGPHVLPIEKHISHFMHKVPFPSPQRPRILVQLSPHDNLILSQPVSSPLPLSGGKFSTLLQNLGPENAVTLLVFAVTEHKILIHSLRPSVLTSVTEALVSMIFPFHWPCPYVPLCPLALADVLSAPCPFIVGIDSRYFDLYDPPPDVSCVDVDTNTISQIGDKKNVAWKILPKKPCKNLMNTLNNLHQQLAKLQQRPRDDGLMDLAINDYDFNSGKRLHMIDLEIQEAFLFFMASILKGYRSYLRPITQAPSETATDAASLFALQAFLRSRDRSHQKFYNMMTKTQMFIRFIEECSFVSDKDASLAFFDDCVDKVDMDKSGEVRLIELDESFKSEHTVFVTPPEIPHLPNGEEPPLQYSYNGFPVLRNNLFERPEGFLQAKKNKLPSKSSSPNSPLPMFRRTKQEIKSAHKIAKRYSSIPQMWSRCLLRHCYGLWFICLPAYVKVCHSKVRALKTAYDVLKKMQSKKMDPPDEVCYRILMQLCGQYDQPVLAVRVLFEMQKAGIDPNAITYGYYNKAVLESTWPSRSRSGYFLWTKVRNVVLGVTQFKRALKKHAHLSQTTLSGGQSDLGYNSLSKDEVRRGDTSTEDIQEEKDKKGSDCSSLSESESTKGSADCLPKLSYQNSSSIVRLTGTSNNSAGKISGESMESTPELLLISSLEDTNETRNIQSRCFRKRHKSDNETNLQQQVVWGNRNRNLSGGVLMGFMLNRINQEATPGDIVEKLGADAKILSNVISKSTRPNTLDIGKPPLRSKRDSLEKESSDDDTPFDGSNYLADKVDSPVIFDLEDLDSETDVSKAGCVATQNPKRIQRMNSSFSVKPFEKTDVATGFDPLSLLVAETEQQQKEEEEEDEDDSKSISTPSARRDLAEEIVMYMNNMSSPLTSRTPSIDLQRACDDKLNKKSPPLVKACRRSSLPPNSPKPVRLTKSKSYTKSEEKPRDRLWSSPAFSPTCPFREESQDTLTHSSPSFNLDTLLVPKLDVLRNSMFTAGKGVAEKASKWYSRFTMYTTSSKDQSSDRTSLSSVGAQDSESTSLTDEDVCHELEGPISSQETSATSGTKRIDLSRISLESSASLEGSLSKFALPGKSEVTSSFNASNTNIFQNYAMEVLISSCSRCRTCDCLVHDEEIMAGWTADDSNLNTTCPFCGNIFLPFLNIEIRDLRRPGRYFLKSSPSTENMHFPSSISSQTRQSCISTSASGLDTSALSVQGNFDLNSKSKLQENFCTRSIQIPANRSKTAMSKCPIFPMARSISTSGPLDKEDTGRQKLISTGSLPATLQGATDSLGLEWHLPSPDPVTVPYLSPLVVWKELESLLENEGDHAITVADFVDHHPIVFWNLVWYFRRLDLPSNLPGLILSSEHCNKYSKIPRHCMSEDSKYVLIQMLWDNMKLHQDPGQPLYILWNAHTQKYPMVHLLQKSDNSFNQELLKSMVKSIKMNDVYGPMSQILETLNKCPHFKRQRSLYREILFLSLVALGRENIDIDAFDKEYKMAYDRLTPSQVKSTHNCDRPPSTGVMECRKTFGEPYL

Row | Target | log2 fold change (ibrutinib) | log2 fold change [1] | log2 fold change (ralimetinib) | log2 fold change [2] | log2 fold change [3] | log2 fold change [4] | log2 fold change [5] | log2 fold change [6] | log2 fold change [7] | log2 fold change [8] | log2 fold change (vemurafenib) | log2 fold change [9] | log2 fold change (barasertib) | log2 fold change [10] | log2 fold change (volasertib) | log2 fold change [11] | log2 fold change [12] | log2 fold change [13] | log2 fold change (saracatinib) | log2 fold change (sotrastaurin)
1 | DERA (UniProt Q9Y315) | -0.011 | 0.008 | 0.008 | -0.032 | 0.013 | -0.01 | -0.037 | 0.033 | -0.008 | -0.017 | -0.013 | -0.001 | -0.064 | 0.077 | 0.025 | -0.031 | 0.985 (active) | -0.115 | 0 | -0.03
2 | CSNK1A1 (UniProt P48729) | -0.098 | 0.148 | 0.088 | -0.002 | -0.035 | -0.019 | -0.002 | -0.029 | 0 | 0.003 | -0.044 | 0.017 | -0.003 | 0.078 | -0.066 | 0.097 | 0.065 | 0.171 | 0.02 | 0.048
3 | CSNK2A2 (UniProt P19784) | -0.015 | 0.666 (active) | 0.012 | -0.014 | -0.01 | -0.046 | 0.185 | -0.017 | 0.003 | 0 | -0.219 | -0.005 | -0.044 | -0.031 | -0.082 | 0.011 | -0.092 | 0.418 | 0 | 0.023
4 | DCTN1 (UniProt Q14203) | -0.005 | 0.01 | 0.013 | -0.02 | -0.006 | 0.001 | 0.011 | -0.013 | 0.009 | 0.011 | -0.025 | 0.008 | 0.021 | -0.021 | -0.048 | 0.002 | 0.034 | -0.034 | 0.029 | -0.003
5 | DENND4A isoform 2 (UniProt Q7Z401) | 0 | -0.089 | 0.018 | -0.028 | 0.017 | 0.006 | 0.026 | 0.029 | 0.023 | -0.009 | -0.024 | 0.024 | 0.029 | 0.011 | -0.069 | 0.004 | -0.132 | 0.099 | 0.059 | 0.025
6 | CIC (UniProt I3L2J0) | 0.036 | 0.044 | 0.055 | -0.083 | 0.013 | 0.054 | -0.044 | 0.029 | 0.02 | 0.028 | -0.077 | -0.043 | 0.4 (active) | -0.057 | -0.032 | 0.001 | -0.05 | -0.004 | 0.021 | -0.016
7 | DICER1 (UniProt Q9UPY3) | -0.011 | 0.037 | 0.019 | -0.055 | 0.012 | 0.044 | 0.003 | 0.018 | 0.013 | 0 | -0.002 | 0.05 | 0.01 | 0.003 | -0.068 | 0.021 | 0.275 | 0.036 | 0.005 | -0.018
8 | DNM2 (UniProt P50570) | 0.014 | 0 | 0.013 | 0.013 | 0.018 | 0.011 | 0.024 | -0.016 | 0.006 | 0.004 | 0.002 | 0.005 | 0.037 | -0.024 | -0.043 | 0.029 | -0.012 | 0.013 | 0.016 | 0.001
